Assay results: PubChem BioAssay AID652257 (The Scripps Research Institute Molecular Screening Center, 2013)
Hit rate of the full screen: of about 370,000 compounds, about 4,800 (1.3%) were called active. For the sample, actives were picked, then their nearest neighbours and some compounds at random. A number with no mark means an inactive call.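 How the source made its calls: active means inhibition above about 21% made by adding two undisclosed values (limit read from the data); inactive means the rest.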

Each compound was assayed against Protein arginine N-methyltransferase 1 (Homo sapiens) (UniProt Q99873) (assay: PRMT1 methyltransferase inhibitors, primary screen, biochemical, fluorescence polarization (AID 652257)). Conditions: recombinant PRMT1, activity-based probe fluorescence polarization; at 2.79 µM; hits give high values.
Chain of Protein arginine N-methyltransferase 1 (Homo sapiens) (Q99873 whole entry, looked up): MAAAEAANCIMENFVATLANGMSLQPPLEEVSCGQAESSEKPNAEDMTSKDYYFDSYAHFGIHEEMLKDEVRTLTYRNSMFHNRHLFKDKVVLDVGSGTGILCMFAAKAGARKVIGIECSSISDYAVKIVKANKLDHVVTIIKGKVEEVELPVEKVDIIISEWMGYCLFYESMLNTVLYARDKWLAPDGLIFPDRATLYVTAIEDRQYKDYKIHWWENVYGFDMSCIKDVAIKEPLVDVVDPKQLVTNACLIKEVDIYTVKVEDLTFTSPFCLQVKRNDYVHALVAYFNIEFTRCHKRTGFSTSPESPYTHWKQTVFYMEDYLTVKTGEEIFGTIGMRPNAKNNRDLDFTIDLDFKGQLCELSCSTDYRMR

SMILES	inhibition
COc1ccc(N2C(=O)/C(=C\c3ccco3)N=C2SCC(N)=O)cc1Cl	25.5% (active)
CC1CCN(C(=O)c2ncn3c2C(=O)N[C@@H](C)C3)CC1	-0.43%
C[C@@H](NC(=O)c1ccccc1OCC(=O)Nc1ccc(I)cc1)C(=O)N(C)Cc1ccccc1	-0.05%
Cc1ccc(NC(=O)c2cc(-c3ccc(C)o3)nc3ccccc23)nc1	47.4% (active)
c1ccc2c(c1)CSc1sccc1C2=C1CCNCC1	-3.7%
C=CCN1C(=O)[C@@H](CC(=O)N2CCN(C(=O)OCC)CC2)[C@]2(C(=O)OCC)CCCCC/C=C/12	2.76%
O=C(NC1CCCCN(Cc2ccc(Cl)cc2)C1=O)c1ccc(Br)cc1 (centres undefined)	-6.45%
COc1ccc(C(=O)OCCN2CCN(C3CN(Cc4cn(Cc5ccccc5F)nn4)S(=O)(=O)C3)CC2)cc1OC (centres undefined)	-2.53%
CC(=O)OC1CCC2C3CCC4=C(CC(F)C(=O)C4)C3CCC12C (centres undefined)	-4.66%
CCOc1ccc(NC(=O)C(C)N2C(=O)c3ccccc3C2=O)cc1 (centres undefined)	-1.49%
Cc1cc(C)c2nc(-c3ccco3)cc(C(=O)O)c2c1	36.4% (active)
CCOc1cc(C2/C(=C(/O)c3ccc(S(=O)(=O)N4CCCCC4)cc3)C(=O)C(=O)N2CCOC)ccc1O (centres undefined)	28.9% (active)
O=C(NCC1COc2ccccc2O1)c1ccc(NC(=O)c2cc(F)ccc2F)cc1 (centres undefined)	4.4%
O=C1C(Cl)=C(Oc2ccccc2)C(=O)c2ccccc21	88.5% (active)
O=C(O)c1ccc(NN=CC2=C(N3CCOCC3)/C(=C/c3ccccc3)CC2)cc1	23.8% (active)
C[C@@H]1ON(C)[C@H]2C[C@H]3c4[nH]c5cccc(-c6ccc7c(c6)OCO7)c5c4CCN3C[C@@H]12	-2.89%
COc1ccc(C(C#N)Nc2ccccc2C)cc1 (centres undefined)	1.86%
COc1ncnc2c1N=C1CC(C)(C)CC(N)=C1S2	33.2% (active)
O=C(COC(=O)Cn1[nH]c(=O)c2ccccc2c1=O)Nc1ncc(Cl)cc1Cl	-0.63%
Cc1ccc(C(=O)C2CCN(CC(=O)NCCC(C)C)CC2)cc1	4.05%
Cc1nc(N)[nH]c(=O)c1Oc1cccc(C(F)(F)F)c1	-1.54%
CCCn1nnnc1NCc1ccc(CC)cc1	1.58%
S=c1ccc2ccccc2[nH]1	41.1% (active)

SMILES	inhibition
N#C/C(=C\c1ccccc1)c1n[nH]c(Cn2cncn2)n1	-3.96%
CC(=O)O[C@@]1(C(C)=O)CCC2[C@H]3C=C(C)C4=CC(=O)CC[C@@]4(C)C3CC[C@]21C (some centres undefined)	-2.39%
O=C1Nc2ccccc2OC1CC(=O)N1CCCCCCC1 (centres undefined)	1.11%
c1csc(-c2nnc(SCc3nc4ccccc4[nH]3)o2)c1	-6.14%
C=CCN1C(C(=O)OC)CN(Cc2cn(Cc3ccccc3)nn2)CCS1(=O)=O (centres undefined)	-1.05%
COCCCNC(=O)CC1C[C@H](C(=O)N2CCCCC2)[C@@]2(CCc3ccccc3)c3[nH]c4ccccc4c3CCN2C1=O (some centres undefined)	-2.68%
Clc1ccccc1CSc1nnc(-c2ccco2)c(-c2ccco2)n1	45.8% (active)
CCc1ccccc1NC(=S)N(CCN1CCCCCC1)Cc1ccco1	-6.03%
CC(=O)OC12CCCN(C1)/C(=C/c1ccncc1)C2 (centres undefined)	-0.73%
Cc1ccccc1CN1C[C@@H]2C[C@@H](c3ccc4nsnc4c3)N3CCC[C@@]23C1=O	1.62%
CCCC[C@H](C(=O)N(CC)c1ccccc1)[C@@H](O)c1ccc2ccccc2c1	1.04%
COc1cc(/C=C2/C(=O)NN(c3ccc(F)cc3)C2=O)cc([N+](=O)[O-])c1O	22.9% (active)
Cc1sc(NC(=O)C2C3CCC(O3)C2C(=O)O)c(C(=O)OC(C)C)c1-c1ccc(Cl)cc1 (centres undefined)	22.5% (active)
Cc1ccc2c(c1)c1ncnc(N3CCc4ccccc4C3)c1n2C	-0.03%
Cc1nc2ccc(S(=O)(=O)NCC(=O)O)cc2s1	36.9% (active)
CN=C(c1ccccc1)c1c(C)cccc1C	-2.83%
O=C(O)c1[nH]c2ccccc2c1C(c1cccc(O)c1)c1c(C(=O)O)[nH]c2ccccc12	-1.91%
CCOC(=O)[C@]12CCCCC/C=C\1N(Cc1ccc(OC)cc1)C(=O)[C@H]2CC(=O)NCCCN1CCCC1=O	0.39%
O=C1CCC/C(=N\NC(=O)NC2CCCCC2)C1	0.8%
CC1CN(CC(=O)NC(C)c2ccccc2)CC(C)O1 (centres undefined)	0.73%
CC(C)CSc1nnc(-c2cccnc2)n1Cc1ccccc1	1.95%
Cc1cccc(C)c1NC(=O)C(Cl)C(=O)c1ccccc1 (centres undefined)	32% (active)
CC(C)(C)c1ccc(CSc2nnc(-c3cccs3)o2)cc1	-1.14%

SMILES	inhibition
CN(CCO)c1cccc2c1S(=O)(=O)N(Cc1cn(Cc3ccc(C(F)(F)F)cc3)nn1)Cc1ccccc1O2	4.68%
O=C(Cn1nc([N+](=O)[O-])nc1Br)NC1CCCCC1	-3.64%
CCCCCN1CCCCC(NC(=O)C(C)CCC)C1=O (centres undefined)	3.28%
CC(C)[C@@H](NC(=O)OC(C)(C)C)C(=O)NCC1CCC(C(=O)N[C@@H](Cc2ccccc2)C(=O)O)CC1 (some centres undefined)	2.79%
O=C(CSc1nnc(COc2ccccc2)n1-c1ccc(Cl)cc1)Nc1ccc2c(c1)OCO2	0.01%
COc1ccc(C(=O)OCCN(C)C2CN(Cc3cn(Cc4cccc(C)c4)nn3)S(=O)(=O)C2)cc1OC (centres undefined)	-3.17%
CN(C)Cc1cn(-c2ccc(-c3noc4c3C(=O)N(CC(=O)N3CCOCC3)CC4)cc2)nn1	3.49%
O=C1C(=O)N(Cc2ccc(-c3ccsc3)cc2)c2ccc(OC(F)(F)F)cc21	-4.19%
O=C(Nc1ccc(N2CCOCC2)c(Cl)c1)c1ccc(S(=O)(=O)N2CCOCC2)cc1	1.99%
CC(=O)OCCN1CCCC12CCC(c1ccccc1)CC2 (centres undefined)	2.94%
Cc1cc(=O)[nH]c2nnnn12	-0.07%
COC(=O)C1CN(CCc2ccccc2)CCS(=O)(=O)N1Cc1ccc(F)cc1 (centres undefined)	0.22%
Cc1ccc(NC(=O)c2cc(C)nn2-c2ccccc2)c(C)c1	-2.87%
CC1(C)NC(=O)N(CC(=O)Nc2ccc(-c3ccccc3)cc2)C1=O	-1.42%
COc1cc(C2C(C#N)=C(C)NC3=C2C(=O)CC(C)(C)C3)ccc1O (centres undefined)	-0.43%
S=c1[nH]nc2c3c4c(sc3ncn12)CCCC4	40.6% (active)
c1cncc(CNc2ccnc(-c3ccc4c(c3)OCO4)n2)c1	-4.36%
Cc1ccc(N)cc1CN1CCN(c2ncc(Cc3ccccc3)cn2)CC1	-1.39%
COc1ccc(C(=O)NC(=O)CSc2nnc(-c3ccco3)n2-c2ccccc2)cc1	4.1%
CCOC(=O)C1=C(CSc2nnnn2C)N(C)C(=O)NC1c1ccccc1 (centres undefined)	-1.87%
Cc1nnc(SCCCCSc2nnc(C)c(=O)[nH]2)[nH]c1=O	2.02%
Cc1cc(C)n(-c2nc(O)cc(=O)[nH]2)n1	-0.2%
COC(=O)c1cccc(Cn2ccc3ccc(-c4ccc5ccn(C(=O)C6CCCCC6)c5c4)cc32)c1	3.39%

SMILES	inhibition
Cn1c(=O)c2cn(-c3cccc4ccccc34)cc2n(C)c1=O	-1.91%
Cc1ccc(/C=C/C(=O)Nc2cc(S(=O)(=O)N3CCCCCC3)ccc2OCC(F)(F)F)o1	24.7% (active)
Cc1cccc(OCCCC(=O)Nc2ccc(S(=O)(=O)N3CCCC3)cc2)c1	0.23%
CCOC(=O)C1(Cc2ccccc2)CCN(Cc2cn(C(C)=O)c3ccccc23)CC1	2.34%
O=C(O)C1CCN(C(=O)c2cc(F)cc3c2OCOC3)CC1	-0.21%
O=C(O)C(CCc1ccccn1)c1ccccc1 (centres undefined)	0.25%
Cc1cc(Cl)ccc1C(=O)C1CCCN(C(=O)c2nonc2C)C1 (centres undefined)	-0.28%
Cc1ccc(CSc2nnc(SCC(=O)NN=Cc3cc(Br)ccc3F)s2)cc1	3.3%
CN(CCOc1ccccc1)C(=O)c1cc(-c2ccco2)nc2ccccc12	29.2% (active)
O=C(CNC(=O)c1ccccc1)OC(C(=O)Nc1cc([N+](=O)[O-])ccc1F)c1ccccc1 (centres undefined)	-5.95%
Cc1cccc(C(=O)NC(=S)N2CCN(c3ccc([N+](=O)[O-])cc3)CC2)c1	-2.54%
COc1ccc(NC(=O)CN(C)C(=O)c2cc(C)oc2C)cc1	-0.84%
O=C(NCCCc1ccccc1)[C@H](Cc1ccccc1)NC1(C(=O)NCCc2c[nH]c3ccccc23)CCC1	4.62%
CCOc1cccc(/C=N/N2C(=O)CSC2=S)c1O	63.6% (active)
O=C(Cn1nc(C(=O)O)c2ccccc2c1=O)Nc1ccc(F)cc1	2.28%
CCC(C)[C@@H](C(=O)OC)N(CCc1cn(Cc2ccccc2)nn1)S(=O)(=O)c1ccccc1Br (some centres undefined)	1.11%
CC(=O)NC1=NC(=O)CS1	71.7% (active)
Cc1c(C(C)c2ccccc2O)[nH]c2ccccc12 (centres undefined)	2.86%
O=C(O)c1c(NC(=O)N2CCCC2)sc2c1CCCC2	4.25%
COc1ccc2c(C(C)c3ccc(N)cc3)cn(C)c2c1 (centres undefined)	-4.35%
